The nature of assay [1]: optical density shifts of acrAB sulA E. coli – strain DRC41, OD650, 48 h, E. coli filamentation inducer project, primary screen (AID 1152).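 Further: E. coli MC1000 strain DRC41 lacking acrAB efflux pump and sulA.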 Conditions: higher = more signal, called active from +8 up or from −8 down.
Assay [2] is described as follows: probe aLefty1 binding on compound microarray – biochemical, small-molecule microarray, 635/667 nm fluorescence, primary screen (AID 1153).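 Further: score merges spot fluorescence with signal-to-noise ratio from the scanned slide images.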 To be noted: higher = more signal.
Assay [3] in a line: plasmodial surface anion channel blockers, osmotic lysis – cell-based, P. falciparum Indochina, OD700, 1 h, primary screen (AID 1154). To be noted: P. falciparum Indochina infected RBC osmotic lysis, higher = more signal, called active from +8 up or from −8 down.
A short description of assay [4]: plasmodial surface anion channel blockers, osmotic lysis – cell-based, P. falciparum Indochina, OD700, 2 h, primary screen (AID 1155).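 Further: lysis reports solute entry through the parasite surface anion channel PSAC.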 Conditions: P. falciparum Indochina infected erythrocytes, higher = more signal, called active from +8 up or from −8 down.
Assay [5] in a line: changes in parasitized red cell lysis, either direction – P. falciparum Indochina, OD700, 3 h, PSAC antagonist project, primary screen (AID 1156). To be noted: P. falciparum-infected erythrocytes, osmotic lysis, higher = more signal, called active from +8 up or from −8 down.
The nature of assay [6]: plasmodial surface anion channel blockers, osmotic lysis – cell-based, P. falciparum Indochina, OD700, 18 h, primary screen (AID 1157). To be noted: P. falciparum Indochina infected erythrocytes, osmotic lysis OD700, 18 h; higher = more signal, called active from +8 up or from −8 down.
The nature of assay [7]: S6 kinase pathway phospho-S6 level changes – cell-based, A549, cytoblot, luminescence, serum-stimulated, primary screen (AID 1158).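 Further: serum-stimulated A549 lung adenocarcinoma cells; signal is phosphorylated S6 detected by cytoblot immunostaining with HRP secondary.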 To be noted: 5 h, higher = more signal.
Assay [8] addresses NADPH oxidase 2 (Homo sapiens) (UniProt P04839). Kind of assay: compounds shifting NOX2 Amplex Red fluorescence – cell-based, HEK293-NOX2, PMA-stimulated, NOX inhibitor project, primary screen (AID 1159). Further: test concentration not given here. To be noted: 45 min, higher = more signal, called active from +8 up or from −8 down.
Assay [9] concerns the target NADPH oxidase 4 (Homo sapiens) (UniProt Q9NPH5). Nature of the assay: compounds shifting NOX4 Amplex Red fluorescence – cell-based, HEK293-NOX4, tetracycline-induced, NOX inhibitor project, primary screen (AID 1160). To be noted: HEK293-NOX4, Amplex Red H2O2 fluorescence, 45 min; higher = more signal, called active from +8 up or from −8 down.
For assay [10], the target named is NADPH oxidase 5 (Homo sapiens) (UniProt Q96PH1). Nature of the assay: compounds shifting NOX5 Amplex Red fluorescence – cell-based, HEK293-NOX5, NOX inhibitor project, primary screen (AID 1161). To be noted: HEK293-NOX5, ionomycin, 45 min, higher = more signal.
Assay [11] in a line: compound effects on lung adenocarcinoma cell viability – A549, calcein-AM fluorescence, 48 h, basal, profiling panel (AID 1162). Further: test concentration not given here. To be noted: higher = more signal.
A short description of assay [12]: compound effects on differentiated 3T3-L1 adipocyte viability – cell-based, 3T3-L1 adipocytes, calcein-AM fluorescence, 48 h, basal, profiling panel (AID 1163). Further: test concentration not given here. Conditions: 3T3-L1 adipocytes viability, higher = more signal.
The nature of assay [13]: compound effects on hepatocellular carcinoma cell viability – HepG2, calcein-AM fluorescence, 48 h, basal, profiling panel (AID 1164). Further: test concentration not given here. Conditions: higher = more signal.
A short description of assay [14]: compound effects on multiple myeloma cell viability – MM1S, calcein-AM fluorescence, 48 h, basal, profiling panel (AID 1165). Further: test concentration not given here. Conditions: higher = more signal.
Assay [15] is described as follows: calcein-AM signal in unstimulated myeloma cells – cell-based, calcein-AM fluorescence, 48 h, PK04 Diversity Set, profiling panel (AID 1166).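 Further: cells grown under basal conditions without added stimulus; test concentration not given here.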 To be noted: RPMI8226 myeloma viability, higher = more signal.
A short description of assay [16]: JC-1 mitochondrial signal, unstimulated HepG2 cells – cell-based, JC-1 fluorescence, 24 h, 100 nL compound, profiling panel (AID 1167). Further: test concentration not given here. To be noted: HepG2 mitochondrial potential, higher = more signal.
Assay [17] is described as follows: JC-1 mitochondrial signal, unstimulated adipocytes – cell-based, JC-1 fluorescence, 3T3-L1 adipocytes, 24 h, 100 nL compound, profiling panel (AID 1168). Further: test concentration not given here. To be noted: JC-1 mitochondrial fluorescence, higher = more signal, called active from +8 up or from −8 down.
Assay [18] can be described thus: JC-1 mitochondrial signal, unstimulated myeloma cells – cell-based, JC-1 fluorescence, RPMI8226, 24 h, 100 nL compound, profiling panel (AID 1169). Further: test concentration not given here. To be noted: JC-1 mitochondrial potential fluorescence, higher = more signal.
Assay [19] in a line: JC-1 mitochondrial signal, unstimulated MM1S myeloma – cell-based, JC-1 fluorescence, 24 h, 100 nL compound, profiling panel (AID 1170). Further: test concentration not given here. Conditions: MM1S mitochondrial potential, higher = more signal.
A short description of assay [20]: resazurin metabolic signal in A549 cells – cell-based, resazurin fluorescence, 24 h, PK04 Diversity Set, profiling panel (AID 1171). Further: test concentration not given here. Conditions: A549 viability, higher = more signal, called active from +8 up or from −8 down. (In general: Alamar Blue is a resazurin reagent that responds to reducing activity.)

The source made the active and inactive calls.

Chain of NADPH oxidase 4 (Homo sapiens) (Q9NPH5 whole entry, looked up): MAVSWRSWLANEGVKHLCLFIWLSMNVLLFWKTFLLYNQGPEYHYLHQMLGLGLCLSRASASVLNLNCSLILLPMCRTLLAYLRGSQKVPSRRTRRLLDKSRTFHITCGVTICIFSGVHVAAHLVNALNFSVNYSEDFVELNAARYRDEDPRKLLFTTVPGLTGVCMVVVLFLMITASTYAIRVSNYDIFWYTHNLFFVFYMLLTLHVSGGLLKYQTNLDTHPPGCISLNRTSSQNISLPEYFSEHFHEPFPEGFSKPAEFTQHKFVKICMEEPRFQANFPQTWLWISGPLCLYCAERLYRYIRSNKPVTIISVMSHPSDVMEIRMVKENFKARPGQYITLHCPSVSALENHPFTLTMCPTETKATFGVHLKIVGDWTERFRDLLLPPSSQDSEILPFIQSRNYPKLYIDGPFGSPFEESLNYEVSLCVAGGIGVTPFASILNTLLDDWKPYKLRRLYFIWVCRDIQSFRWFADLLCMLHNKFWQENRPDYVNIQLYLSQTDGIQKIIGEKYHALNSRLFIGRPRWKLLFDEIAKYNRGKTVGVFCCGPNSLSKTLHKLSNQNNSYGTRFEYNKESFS
Chain of NADPH oxidase 2 (Homo sapiens) (P04839 whole entry, looked up): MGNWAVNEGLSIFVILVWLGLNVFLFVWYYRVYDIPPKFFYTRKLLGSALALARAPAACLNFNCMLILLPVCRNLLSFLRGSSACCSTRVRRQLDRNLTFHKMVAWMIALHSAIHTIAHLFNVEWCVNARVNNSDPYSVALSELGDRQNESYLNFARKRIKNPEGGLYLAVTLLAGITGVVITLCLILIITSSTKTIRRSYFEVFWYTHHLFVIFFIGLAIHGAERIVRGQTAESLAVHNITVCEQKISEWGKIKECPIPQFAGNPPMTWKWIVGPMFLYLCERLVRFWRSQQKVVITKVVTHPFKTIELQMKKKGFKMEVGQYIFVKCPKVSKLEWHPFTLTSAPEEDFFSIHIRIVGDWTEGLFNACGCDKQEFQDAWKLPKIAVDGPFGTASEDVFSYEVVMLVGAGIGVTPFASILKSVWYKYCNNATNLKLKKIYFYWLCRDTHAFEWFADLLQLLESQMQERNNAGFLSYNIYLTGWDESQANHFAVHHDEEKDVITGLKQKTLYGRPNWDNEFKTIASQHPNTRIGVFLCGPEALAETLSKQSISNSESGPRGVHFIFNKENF
Chain of NADPH oxidase 5 (Homo sapiens) (Q96PH1 whole entry, looked up): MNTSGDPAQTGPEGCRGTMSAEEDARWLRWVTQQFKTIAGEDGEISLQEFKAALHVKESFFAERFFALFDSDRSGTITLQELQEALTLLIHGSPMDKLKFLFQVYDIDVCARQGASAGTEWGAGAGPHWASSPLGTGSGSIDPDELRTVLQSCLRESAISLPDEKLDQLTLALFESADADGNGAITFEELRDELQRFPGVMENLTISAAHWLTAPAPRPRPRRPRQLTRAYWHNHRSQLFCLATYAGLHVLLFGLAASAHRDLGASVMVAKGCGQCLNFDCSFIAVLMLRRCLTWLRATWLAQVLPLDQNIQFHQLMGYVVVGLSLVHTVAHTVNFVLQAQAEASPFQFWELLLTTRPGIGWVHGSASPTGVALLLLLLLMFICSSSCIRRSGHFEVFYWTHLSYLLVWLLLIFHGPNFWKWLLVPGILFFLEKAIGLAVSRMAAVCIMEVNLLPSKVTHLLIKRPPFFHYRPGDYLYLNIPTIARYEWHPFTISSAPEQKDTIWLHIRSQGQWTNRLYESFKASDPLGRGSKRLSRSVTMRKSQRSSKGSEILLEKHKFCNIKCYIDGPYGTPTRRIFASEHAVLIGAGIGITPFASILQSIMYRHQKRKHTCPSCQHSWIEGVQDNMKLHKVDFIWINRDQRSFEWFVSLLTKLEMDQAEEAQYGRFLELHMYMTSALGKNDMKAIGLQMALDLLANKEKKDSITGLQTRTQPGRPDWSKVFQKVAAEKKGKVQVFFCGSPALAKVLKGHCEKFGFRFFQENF

With `C[C@]1(C(=O)O)c2ccccc2C(=O)N(Cc2ccccc2)[C@H]1c1ccc(CO)cc1`, the z-score in assay [1] is 0.576 (inactive); in [3], 3.5 (inactive); in assay [4] it was 0.52 (inactive); in [5], 1.06 (inactive); in assay [6], 0.548 (inactive); in assay [7], -0.0555. For the same molecule, the z-score in assay [8] is 0.67 (inactive); in [9], 0.917 (inactive); in assay [10], 0.42; in assay [11], 0.277; in [12], 0.504; in assay [13] it was 0.67. Moreover, the z-score was 0.132 in assay [14]; 0.0631 in assay [15]; 1.33 in [16]; 0.114 (inactive) in assay [17]; -0.768 in assay [18]; 0.161 in assay [19]. The z-score in assay [20] is 1.08 (inactive). In [2], this molecule returned a composite z-score of -0.147.

As to `COCCOC(=O)N1C(=O)[C@@]2(c3cc(C#CC4(O)CCCCCC4)ccc31)[C@H](c1ccccc1OCCO)N1[C@H](c3ccccc3)[C@H](c3ccccc3)OC(=O)[C@H]1[C@@H]2C(N)=O`, the z-score in assay [1] was -0.552 (inactive); in assay [3], 4.08 (inactive); in assay [4], 1.76 (inactive); in assay [5], -0.971 (inactive); in assay [6] it was 0.76 (inactive); in assay [7] it was -0.255. Further, the z-score in [8] was 1.8 (inactive); in [9], -0.551 (inactive); in assay [10], -0.269; in [11] it was -2.37; in assay [12], 0.943; in assay [13] it was -4.78. The z-score in assay [14] is -3.43; in [15] it was -4.62; in assay [16], -2.3; in assay [17], 1.8 (inactive); in assay [18], -1.14; in assay [19] it was -1.88. Moreover, the z-score in assay [20] is -2.94 (inactive). In [2], this molecule showed a composite z-score of -0.0046.

For `C=C(COC)/C(=C/C[C@@H](OC(=O)c1ccncc1)c1ccc(CO)o1)c1cnc2ccccc2c1`, the z-score is 0.149 (inactive) in [1]; 4.66 (inactive) in assay [3]; 1.24 (inactive) in assay [4]; 1 (inactive) in [5]; 0.234 (inactive) in assay [6]; -0.188 in [7]. For the same molecule, the z-score in [8] is -0.627 (inactive); in assay [9], -1.24 (inactive); in [10], -1.54; in assay [11], -0.308; in [12], 0.513; in assay [13] it was -0.607. The z-score in assay [14] was -0.164; in [15] it was 0.575; in [16], -0.65; in assay [17], 0.654 (inactive); in assay [18] it was 0.0268; in assay [19], -0.151. Further, in assay [20], the z-score was 0.331 (inactive). The composite z-score in [2] came out at 0.471.

As to `O=C(N1CCCCC1)[C@@]1(Cc2ccccc2)COC(c2ccc(OCCCO)cc2)=N1`, the z-score in [1] is 0.436 (inactive); in [3], 20.9 (active); in assay [4], 3.44 (inactive); in [5], 1.32 (inactive); in [6] it was 0.42 (inactive); in assay [7] it was -0.666. Further, the z-score was -4.59 (inactive) in [8]; -0.936 (inactive) in assay [9]; -2.26 in assay [10]; -1.14 in assay [11]; 0.675 in assay [12]; -0.159 in [13]. Further, the z-score in assay [14] is -3.14; in [15], -1.77; in [16], -2.33; in [17], 0.987 (inactive); in assay [18] it was -1.08; in [19], -0.923. In addition, the z-score in [20] was 1.68 (inactive). Moreover, the composite z-score in [2] stood at 0.461.

As for `CC(CO)N1C(=O)[C@@H]2C3C(=O)OCCC/C=C\[C@H]3OC23C=CCN(Cn2nnc4ccccc42)C(=O)[C@@H]13` (stereo not given in full), the z-score in assay [1] was 0.822 (inactive); in assay [3], 1.03 (inactive); in assay [4] it was 0.132 (inactive); in [5] it was 2.14 (inactive); in [6], 0.502 (inactive); in assay [7] it was 0.282. Besides, the z-score in [8] is 1.32 (inactive); in assay [9] it was 0.193 (inactive); in [10] it was 2.03; in [11], 0.0034; in [12], -0.126; in assay [13] it was 0.789. The z-score was 1.76 in assay [14]; 0.285 in [15]; 0.567 in [16]; 0.425 (inactive) in [17]; 0.222 in [18]; -1.33 in assay [19]. Moreover, in [20], the z-score was -0.0257 (inactive). Further, the composite z-score in assay [2] is -0.0035.

As for `Cc1ccc(S[C@]2(C(=O)NC(C)C)CC(=O)N(C3Cc4ccccc4C3)[C@@H]2c2ccc(CO)cc2I)cc1`, the z-score was 0.135 (inactive) in assay [1]; 8.47 (active) in [3]; 1.39 (inactive) in [4]; 1.67 (inactive) in assay [5]; 0.13 (inactive) in assay [6]; -0.086 in assay [7]. Besides, the z-score in assay [8] is 1.87 (inactive); in assay [9], -1.89 (inactive); in assay [10] it was 1.23; in assay [11], 0.6; in assay [12], -0.345; in assay [13], 0.425. The z-score in assay [14] is -1.7; in [15], -1.29; in assay [16] it was 0.221; in [17] it was -0.277 (inactive); in assay [18], -0.697; in assay [19], -2.19. In addition, in assay [20], the z-score is -0.526 (inactive). The molecule also yielded a composite z-score in assay [2] of -0.788.

Turning to `C=CC[C@]12N=C(c3ccc(OCCCO)cc3)O[C@H]1c1ccccc1N(C)C2=O`, the z-score was -0.0028 (inactive) in assay [1]; 31.9 (active) in assay [3]; 31.8 (active) in assay [4]; 4.16 (inactive) in assay [5]; 3.07 (inactive) in assay [6]; 0.289 in [7]. Also, the z-score was -2.49 (inactive) in assay [8]; -0.582 (inactive) in [9]; -1.8 in [10]; -1.3 in assay [11]; 0.614 in assay [12]; -0.593 in assay [13]. The z-score in assay [14] was -1.14; in assay [15] it was -3.83; in [16] it was 0.422; in assay [17], -0.427 (inactive); in [18], -1.17; in assay [19], 0.203. In addition, the z-score in [20] was -1.12 (inactive). Also, in assay [2], the composite z-score was found to be 1.11.

As to `CC(C)CN1C(=O)[C@@]2(c3ccc([N+](=O)[O-])cc3)CC(=O)N(CC34CC5CC(CC(C5)C3)C4)[C@@H]2c2ccc(CO)cc21`, the z-score in assay [1] was 0.193 (inactive); in assay [3] it was 1.17 (inactive); in [4], -0.377 (inactive); in [5] it was 0.0846 (inactive); in [6] it was -1.17 (inactive); in assay [7], 2.01. Besides, the z-score in assay [8] is -0.187 (inactive); in assay [9] it was -0.981 (inactive); in [10] it was -0.986; in assay [11], -0.181; in assay [12] it was 1.04; in [13], -0.744. For the same molecule, the z-score was -0.0484 in assay [14]; -0.544 in assay [15]; -0.849 in assay [16]; -0.316 (inactive) in assay [17]; 0.833 in assay [18]; -2.29 in assay [19]. In assay [20], the z-score was -0.186 (inactive). The molecule further registered a composite z-score in assay [2] of 0.129.

Regarding `CC=CC(O)C1C=CC2C(=O)N(c3ccccc3)C(=O)C2N1Nc1ccc([N+](=O)[O-])cc1` (stereo not given), the z-score in assay [1] is -1 (inactive); in assay [3], 8.61 (active); in assay [4], 1.61 (inactive); in assay [5], 0.457 (inactive); in [6], 0.876 (inactive); in [7] it was -0.701. Also, the z-score was -0.095 (inactive) in [8]; -1.91 (inactive) in assay [9]; -0.909 in assay [10]; -0.972 in assay [11]; -1.3 in [12]; 0.196 in assay [13]. Also, the z-score in [14] is 0.459; in assay [15] it was 0.471; in assay [16], -0.653; in [17] it was 0.207 (inactive); in [18] it was 0.592; in [19], -1.01. For the same molecule, the z-score in [20] was -0.0977 (inactive). This molecule yielded a composite z-score in assay [2] of 0.0378.

(Values after PubChem BioAssay.)
